In PubChem BioAssay AID1159580 (chemical genetic matrix, 2015):
“And” between values parts separate entries of the source, which are not always exact repeats. Identical values can stand only once. Screen size: about 5,500 compounds; about 2,000 (36%) were called active. Roughly 18% stayed inconclusive and do not appear here. No stated cut-off is given here; in the data, active means normalized growth mostly below about 0.91 (no sharp cut-off); inconclusive means no clear call, values can overlap the other calls; inactive means mostly above about 0.92. The list shows a part of the results.

Assay: chemical genetic growth profiling, strain panel (AID 1159580);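 further: tested at 20 µM; growth read once vehicle control cultures reached saturation at 30 °C; 1 = growth at the plate median or of vehicle wells; lower values mean less growth of the strain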
Conditions: S. cerevisiae deletion strains, growth OD

Measured: normalized growth

CCCCC(=O)O[C@H]1CCC2C3CCc4cc(O)ccc4C3CC[C@@]21C (some centres not stated)
inactive: locus YAL021C, strain ccr4, active compounds read low 1.02 | locus YAL026C, strain drs2, active compounds read low 1.02 | locus YAL030W, strain snc1, active compounds read low 1.03 | locus YBL061C, strain skt5, active compounds read low 1.01 | locus YBR009C, strain hhf1, active compounds read low 0.988 | locus YBR021W, strain FUR4, active compounds read low 0.99 | locus YBR023C, strain chs3, active compounds read low 1.01 | locus YBR171W, strain sec66, active compounds read low 1.03 | locus YBR229C, strain ROT2, active compounds read low 0.943 | locus YBR231C, strain swc5, active compounds read low 1.04 | locus YBR279W, strain paf1, active compounds read low 1.01 | locus YCL011C, strain gbp2, active compounds read low 1.01 | locus YCL016C, strain dcc1, active compounds read low 0.979 | locus YCL029C, strain bik1, active compounds read low 0.98 | locus YCL061C, strain MRC1, active compounds read low 1.02 | locus YCL069W, strain vba3, active compounds read low 1.01 | locus YCR088W, strain abp1, active compounds read low 1.01 | locus YDL005C, strain med2, active compounds read low 1.01 | locus YDL035C, strain GPR1, active compounds read low 0.948 | locus YDL040C, strain nat1, active compounds read low 1.02 | locus YDL074C, strain BRE1, active compounds read low 0.926 | locus YDL101C, strain DUN1, active compounds read low 0.98 | locus YDL134C, strain PPH21, active compounds read low 0.954 | locus YDL185W, strain tfp1, active compounds read low 0.988 | locus YDL192W, strain arf1, active compounds read low 1 | locus YDR001C, strain nth1, active compounds read low 1.01 | locus YDR069C, strain doa4, active compounds read low 1.01 | locus YDR101C, strain arx1, active compounds read low 0.953 | locus YDR137W, strain rgp1, active compounds read low 0.973 | locus YDR150W, strain NUM1, active compounds read low 0.988 | locus YDR159W, strain sac3, active compounds read low 0.953 | locus YDR162C, strain NBP2, active compounds read low 0.919 | locus YDR195W, strain ref2 1.03 | locus YDR297W, strain sur2, active compounds read low 1.03 | locus YDR318W, strain mcm21, active compounds read low 0.996 | locus YDR334W, strain swr1, active compounds read low 1.02 | locus YDR335W, strain msn5, active compounds read low 1.02 | locus YDR388W, active compounds read low 0.992 | locus YDR392W, strain spt3, active compounds read low 0.804 | locus YDR502C, strain sam2, active compounds read low 0.995 | locus YEL003W, strain gim4, active compounds read low 1.02 | locus YEL037C, strain rad23, active compounds read low 1.02 | locus YEL061C, strain CIN8 (second series), active compounds read low 1.02 | locus YEL061C, strain CIN8, active compounds read low 0.985 | locus YER015W, strain faa2, active compounds read low 1 | locus YER016W, strain bim1, active compounds read low 1 | locus YER110C, active compounds read low 1.01 | locus YER111C, strain swi4, active compounds read low 1.01 | locus YER155C, strain BEM2 (second series), active compounds read low 1.03 | locus YER155C, strain BEM2, active compounds read low 0.979 | locus YER167W, strain BCK2, active compounds read low 0.979 | locus YFR010W, strain ubp6, active compounds read low 1.04 | locus YGL078C, strain dbp3, active compounds read low 1.01 | locus YGL086W, strain mad1, active compounds read low 0.968 | locus YGL167C, strain pmr1, active compounds read low 1.04 | locus YGL173C, strain kem1, active compounds read low 1.01 | locus YGL227W, strain vid30, active compounds read low 1.01 | locus YGL240W, strain doc1, active compounds read low 1.04 | locus YGL248W, strain PDE1, active compounds read low 0.976 | locus YGL253W, strain hxk2, active compounds read low 0.997 | locus YGR078C, strain PAC10, active compounds read low 0.973 | locus YGR135W, strain pre9, active compounds read low 1.07 | locus YGR252W, strain gcn5, active compounds read low 1.1 | locus YHR013C, strain ard1, active compounds read low 1.03 | locus YHR027C, strain rpn1, active compounds read low 1.02 | locus YHR030C, strain SLT2, active compounds read low 0.98 and 0.996 | locus YHR079C, strain IRE1 (second series), active compounds read low 0.997 | locus YHR079C, strain IRE1, active compounds read low 0.989 | locus YHR094C, strain hxt1, active compounds read low 0.991 | locus YHR129C, strain ARP1, active compounds read low 0.989 | locus YHR142W, strain chs7, active compounds read low 1.01 | locus YHR200W, strain rpn10, active compounds read low 0.998 | locus YIL066C, strain RNR3, active compounds read low 0.961 | locus YIL073C, strain SPO22, active compounds read low 1 | locus YIL125W, strain kgd1, active compounds read low 0.998 | locus YIR030C, strain dcg1, active compounds read low 1.01 | locus YJL092W, strain hpr5, active compounds read low 1.01 | locus YJL095W, strain BCK1 (second series), active compounds read low 1.02 | locus YJL095W, strain BCK1, active compounds read low 0.926 and 0.996 | locus YJL115W, strain asf1, active compounds read low 1.02 | locus YJL129C, strain trk1, active compounds read low 0.996 | locus YJL134W, strain LCB3, active compounds read low 0.982 | locus YJL154C, strain vps35, active compounds read low 1.01 | locus YJL164C, strain tpk1, active compounds read low 0.987 | locus YJL166W, strain qcr8, active compounds read low 1.02 | locus YJL168C, strain set2, active compounds read low 1 | locus YJL187C, strain SWE1 (second series), active compounds read low 0.982 | locus YJL187C, strain SWE1, active compounds read low 1.02 | locus YJR043C, strain POL32, active compounds read low 0.955 | locus YJR066W, strain TOR1, active compounds read low 0.916 | locus YKL009W, strain mrt4, active compounds read low 0.95 | locus YKL068W, active compounds read low 0.989 | locus YKL085W, strain MDH1 (second series), active compounds read low 1.01 | locus YKL085W, strain MDH1, active compounds read low 1.01 | locus YKL160W, strain elf1, active compounds read low 1.01 | locus YKL190W, strain CNB1, active compounds read low 0.992 | locus YKR001C, strain vps1, active compounds read low 0.959 | locus YKR026C, strain gcn3, active compounds read low 1.01 | locus YKR091W, strain srl3, active compounds read low 1.01 | locus YLL001W, strain dnm1, active compounds read low 1.02 | locus YLL026W, active compounds read low 1.02 | locus YLL041C, strain sdh2, active compounds read low 1.02 | locus YLR027C, strain aat2, active compounds read low 1.03 | locus YLR039C, strain RIC1, active compounds read low 0.848 | locus YLR058C, strain SHM2, active compounds read low 0.96 | locus YLR102C, strain apc9, active compounds read low 1.01 | locus YLR113W, strain HOG1, active compounds read low 1.03 | locus YLR221C, strain rsa3, active compounds read low 0.995 | locus YLR258W, strain gsy2, active compounds read low 1 | locus YLR262C, strain YPT6 (second series), active compounds read low 0.974 | locus YLR262C, strain YPT6, active compounds read low 0.749 | locus YLR268W, strain sec22, active compounds read low 0.982 | locus YLR320W, strain mms22, active compounds read low 0.981 | locus YLR330W, strain CHS5, active compounds read low 0.984 | locus YLR342W, strain FKS1 (second series), active compounds read low 0.98 | locus YLR342W, strain FKS1, active compounds read low 0.998 | locus YLR357W, strain rsc2, active compounds read low 0.999 | locus YLR370C, strain arc18, active compounds read low 1.03 | locus YLR371W, strain rom2, active compounds read low 0.985 | locus YLR384C, strain iki3, active compounds read low 1.02 | locus YLR418C, strain cdc73, active compounds read low 1.02 | locus YML016C, strain PPZ1, active compounds read low 0.979 | locus YML032C, strain rad52, active compounds read low 0.987 | locus YML120C, strain ndi1, active compounds read low 1.02 | locus YML124C, strain tub3, active compounds read low 1 | locus YMR058W, strain fet3, active compounds read low 1.02 | locus YMR078C, strain ctf18, active compounds read low 1 | locus YMR125W, strain sto1, active compounds read low 0.999 | locus YMR129W, active compounds read low 1.01 | locus YMR205C, strain PFK2, active compounds read low 0.985 | locus YMR223W, strain ubp8, active compounds read low 1.04 | locus YMR231W, strain pep5, active compounds read low 1.05 | locus YMR307W, strain GAS1, active compounds read low 0.881 | locus YNL067W, strain RPL9B, active compounds read low 0.982 | locus YNL071W, strain lat1, active compounds read low 0.965 | locus YNL128W, strain TEP1, active compounds read low 0.982 | locus YNL183C, strain NPR1, active compounds read low 0.983 | locus YNL209W, strain ssb2, active compounds read low 1.02 | locus YNL233W, strain BNI4, active compounds read low 0.986 | locus YNL248C, strain rpa49, active compounds read low 1.01 | locus YNL250W, strain rad50, active compounds read low 0.984 | locus YNL271C, strain bni1, active compounds read low 1 | locus YNL298W, strain CLA4, active compounds read low 1 | locus YNL307C, strain MCK1, active compounds read low 1 | locus YNL322C, strain KRE1 (second series), active compounds read low 1.01 | locus YNL322C, strain KRE1, active compounds read low 0.998 | locus YNR049C, strain mso1, active compounds read low 1 | locus YNR052C, strain pop2, active compounds read low 1.01 | locus YOL012C, strain htz1 1.24 | locus YOL147C, strain pex11, active compounds read low 1.01 | locus YOR001W, strain rrp6, active compounds read low 1.03 | locus YOR061W, strain CKA2, active compounds read low 0.962 | locus YOR069W, strain VPS5, active compounds read low 0.984 | locus YOR070C, strain gyp1, active compounds read low 1.02 | locus YOR080W, strain dia2, active compounds read low 1.03 | locus YOR083W, strain WHI5, active compounds read low 1 | locus YOR106W, strain vam3, active compounds read low 1.04 | locus YOR136W, strain idh2, active compounds read low 1 | locus YOR144C, strain elg1, active compounds read low 0.999 | locus YOR184W, strain ser1, active compounds read low 0.969 | locus YOR231W, strain MKK1, active compounds read low 1.04 | locus YOR265W, strain rbl2, active compounds read low 1.02 | locus YOR270C, strain vph1, active compounds read low 0.965 | locus YOR290C, strain snf2, active compounds read low 0.988 | locus YOR316C, strain cot1, active compounds read low 0.994 | locus YPL051W, strain arl3, active compounds read low 1.01 | locus YPL055C, strain LGE1, active compounds read low 0.959 | locus YPL078C, strain atp4, active compounds read low 1.03 | locus YPL106C, strain sse1, active compounds read low 1 | locus YPL240C, strain hsp82, active compounds read low 1.01 | locus YPL241C, strain CIN2, active compounds read low 0.975 | locus YPL256C, strain CLN2, active compounds read low 1 | locus YPR119W, strain clb2, active compounds read low 0.998 | locus YPR141C, strain kar3, active compounds read low 0.997 | locus YPR163C, strain tif3, active compounds read low 1.01 | locus YPR167C, strain met16, active compounds read low 1 | strain wtn01, active compounds read low 1.03
